Rows were chosen to be rich in hits. Some 4.6% of all compounds tested hit in one or more screens of this group.
PfHsp90 set2: growth inhibition of yeast expressing Plasmodium Hsp90. inhibition, % at 9.4 µM. S. cerevisiae expressing PfHsp90, BacTiter-Glo ATP, 48 h; yeast lacking PDR1 and PDR3 efflux regulators. actives 0.32% (n = 310,000). AID 504621;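 active means every replicate shows inhibition above about 80%, whatever the replicate mean, limit read from the data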;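 further: 0% = DMSO neutral controls and 100% = 20 µM radicicol positive controls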
NALP3 yeast inh: inhibitors of NALP3 inflammasome in yeast; inhibition, % at 10 µM; AID 2825; actives 0.39% (n = 330,000); Yeast reconstituted NLRP3/ASC/caspase-1, beta-gal luminescence, 24 h;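 active means inhibition of 50% or more; inactive means inhibition below 50%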;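 further: plate controls were induced DMSO wells for no effect and uninduced yeast grown without galactose for full effect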
SKKanGAS inh: inhibitors of SKKanGAS S. pyogenes growth in kanamycin (SK-promoter or general growth effect); BacTiter-Glo, 6 h; inhibition, % at 7.5 µM; actives 1.3% (n = 300,000); AID 1662;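 active means mean replicate score, as percent of positive control median, at least 50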;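 further: strain carries kanamycin resistance gene driven by streptokinase promoter and grows in 40 µg/ml kanamycin; loss of luminescence reflects streptokinase promoter inhibition or plain growth inhibition; 0% = median of DMSO wells and 100% = positive control at its reference dose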
TIM10 inh: inhibits growth of TIM10 yeast strain; S. cerevisiae TIM10 strain growth, BacTiter-Glo luminescence, 24 h; inhibition, % at 10 µM; actives 1.4% (n = 330,000);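 active means inhibition of 40% or more at the single tested concentration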;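 further: wild-type TIM10 isogenic control strain grown at permissive 25 °C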
tim23-1 inh: inhibits growth of tim23-1 mutant yeast; S. cerevisiae tim23-1 growth, BacTiter-Glo luminescence, 24 h; inhibition, % at 20 µM; actives 1.3% (n = 330,000);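 active means growth inhibition of the mutant yeast at or above 50%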;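 further: temperature-sensitive mutant grown at 25 °C; plate controls were DMSO-treated mutant yeast for no effect and medium wells lacking yeast for full effect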
tim10-1 inh: growth inhibitors of tim10-1 mutant yeast; inhibition, % at 20 µM; actives 2.2% (n = 330,000); S. cerevisiae tim10-1 ts strain growth, BacTiter-Glo, 24 h;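 active means inhibition of at least 40%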;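 further: mutant grown at 25 °C; 0% = DMSO wells with yeast and 100% = wells holding no yeast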
tim10-1 confirm: confirmation of tim10-1 mutant yeast growth inhibitors. shares compounds with tim10-1 inh. S. cerevisiae tim10-1 ts strain growth, BacTiter-Glo, 24 h. inhibition, % at 20 µM. actives 56% (n = 7,400). AID 463213;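 active means inhibition of yeast growth at or above a set limit in either of two repeat tests at 20 µM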;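 further: tim10-1 mutant grown at permissive 25 °C to find synthetic lethal compounds; 0% = DMSO yeast wells and 100% = medium wells without yeast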
The depositor's hits bear a star; ! = repeats disagree.

Results for CCSc1oc(-c2ccco2)nc1S(=O)(=O)c1ccc(F)cc1 ?
PfHsp90 set2: -23; NALP3 yeast inh: 6; SKKanGAS inh: 3; TIM10 inh: 18; tim23-1 inh: 29; tim10-1 inh: 36

How did CCN(CCNCC(O)COc1ccccc1C(C)C)c1cccc(C)c1 (configuration not stated) do in these assays?
PfHsp90 set2: -2; NALP3 yeast inh: 22; SKKanGAS inh: 15; TIM10 inh: 26; tim23-1 inh: 31; tim10-1 inh: 9

How did CCCCn1c(N)c(N(C)C(=O)c2cc3c(F)cccc3s2)c(=O)[nH]c1=O do in these assays?
PfHsp90 set2: -7; NALP3 yeast inh: 13; TIM10 inh: 12; tim23-1 inh: 48; tim10-1 inh: 14

What do the screens show for `O=C(COC(=O)c1ncc(Cl)c(Cl)c1Cl)NCCc1ccccc1`?
PfHsp90 set2: -16; NALP3 yeast inh: 21; SKKanGAS inh: -4; TIM10 inh: 8; tim23-1 inh: 25; tim10-1 inh: 22

How did O=C(CSCc1ccccc1)N/N=C/c1ccccc1OCc1ccccc1 do in these assays?
PfHsp90 set2: 0; NALP3 yeast inh: 8; SKKanGAS inh: -1; TIM10 inh: 19; tim23-1 inh: 20; tim10-1 inh: 23

How did CC(C)=CCN1CCN(Cc2cc(C(C)C)n[nH]2)CC1CCO (configuration not stated) do in these assays?
PfHsp90 set2: 19; NALP3 yeast inh: 12; SKKanGAS inh: -5; TIM10 inh: 8; tim23-1 inh: 7; tim10-1 inh: -15

Results for Cc1ccc(NC2=C(NCCO)C(=O)c3ccccc3C2=O)cc1 ?
PfHsp90 set2: -12; NALP3 yeast inh: 8; SKKanGAS inh: 2; TIM10 inh: 19; tim23-1 inh: 27; tim10-1 inh: 43*; tim10-1 confirm: 12

What do the screens show for `C[C@@H]1CN([C@@H](C)CO)C(=O)c2cc(N(C)C)ccc2O[C@@H]1CN(C)S(C)(=O)=O`?
PfHsp90 set2: 2; NALP3 yeast inh: 9; TIM10 inh: -5; tim23-1 inh: 0; tim10-1 inh: 6

How did CCOC(=O)C1CCCN(C2CC(=O)N(c3ccccc3)C2=O)C1 (configuration not stated) do in these assays?
PfHsp90 set2: -24; NALP3 yeast inh: 17; SKKanGAS inh: 1; TIM10 inh: 4; tim23-1 inh: 25; tim10-1 inh: 34

How did O=C(COC(=O)CCc1ccccc1)NC12CC3CC(CC(C3)C1)C2 do in these assays?
NALP3 yeast inh: -11; SKKanGAS inh: 0; TIM10 inh: 14; tim23-1 inh: 32; tim10-1 inh: 43*; tim10-1 confirm: 28

How did COc1cccc(CN2C(=O)[C@H]3Cc4c([nH]c5ccccc45)C(C)(C)N3C2=O)c1 do in these assays?
PfHsp90 set2: 9; NALP3 yeast inh: 5; SKKanGAS inh: 16; TIM10 inh: 35; tim23-1 inh: 31; tim10-1 inh: 45*; tim10-1 confirm: 30

Results for c1ccc(CNc2nc(NCc3ccccc3)c3ccccc3n2)cc1 ?
PfHsp90 set2: 9; NALP3 yeast inh: 30; SKKanGAS inh: 1; TIM10 inh: -37; tim23-1 inh: -67; tim10-1 inh: 62*; tim10-1 confirm: -89

How did CC(C)(C)C1CCC(=NNC(=O)C(=O)NCc2ccco2)CC1 (configuration not stated) do in these assays?
PfHsp90 set2: 8; NALP3 yeast inh: -9; SKKanGAS inh: 1; TIM10 inh: 0; tim23-1 inh: 7; tim10-1 inh: 11

Results for CC(=O)c1cccc(NC(=O)c2sc3nc4n(c(=O)c3c2C)CCCC4)c1 ?
PfHsp90 set2: -36; NALP3 yeast inh: 11; SKKanGAS inh: 7; TIM10 inh: 19; tim23-1 inh: 18; tim10-1 inh: 52*; tim10-1 confirm: 28*

Results for NC(=S)N1OC[C@@H]2COc3ccc4ccccc4c3[C@@H]21 ?
PfHsp90 set2: 6; NALP3 yeast inh: 13; SKKanGAS inh: 6; TIM10 inh: 39; tim23-1 inh: 30; tim10-1 inh: 41*; tim10-1 confirm: 21

Results for CCCN1Cc2cccc(C(=O)NCCc3ccccc3)c2C1=O ?
PfHsp90 set2: -19; NALP3 yeast inh: 3; SKKanGAS inh: -2; TIM10 inh: -9; tim23-1 inh: 17; tim10-1 inh: 23

How did CCCOC(=O)c1ccc(Oc2c(-c3ccc(OCC)cc3O)n[nH]c2C)cc1 do in these assays?
PfHsp90 set2: 0; NALP3 yeast inh: 21; SKKanGAS inh: 62*; TIM10 inh: 33; tim23-1 inh: 25; tim10-1 inh: 41*; tim10-1 confirm: 29

How did CCOC(=O)c1ccc(NCc2cccnc2)cc1 do in these assays?
PfHsp90 set2: 5; NALP3 yeast inh: 23; SKKanGAS inh: 3; TIM10 inh: -1; tim23-1 inh: -1; tim10-1 inh: -12

How did Cc1ccc(S(=O)(=O)N(Cc2ccccc2)c2ccccc2C(=O)NCc2ccco2)cc1 do in these assays?
NALP3 yeast inh: 4; SKKanGAS inh: 5; TIM10 inh: 12; tim23-1 inh: 38; tim10-1 inh: 41*; tim10-1 confirm: 20

What do the screens show for `C#CCOCCOCCOCCNc1nc(N2CCN(C(=O)CCCCCCCCCCNC(=O)[C@H]([C@@H](C)CC)n3cc(CCCCCN)nn3)CC2)nc(N2CCN(C(=O)CCCCCCCCCCNC(=O)[C@H]([C@@H](C)CC)n3cc(CCCCN=C(N)N)nn3)CC2)n1`?
PfHsp90 set2: 21; NALP3 yeast inh: 26; TIM10 inh: -9; tim23-1 inh: 40; tim10-1 inh: 14

What do the screens show for `CCOc1ccc(NC(=O)CN2CCN(S(=O)(=O)c3ccc(Cl)cc3)CC2)cc1`?
PfHsp90 set2: 23; NALP3 yeast inh: 7; SKKanGAS inh: 2; TIM10 inh: 10; tim23-1 inh: 37; tim10-1 inh: 41*; tim10-1 confirm: 22

How did CCOC(=O)N1CCN(C(=O)CCc2c(C)nc3c(c(C)nn3-c3ccc(C)c(C)c3)c2C)CC1 do in these assays?
PfHsp90 set2: 5; NALP3 yeast inh: 15; SKKanGAS inh: 22; TIM10 inh: 30; tim23-1 inh: 30; tim10-1 inh: 40; tim10-1 confirm: 35*

Results for COc1ccc2[nH]c3c(=O)n4c(nc3c2c1)SCCC4 ?
PfHsp90 set2: 0; NALP3 yeast inh: 10; SKKanGAS inh: -8; TIM10 inh: 32; tim23-1 inh: 36; tim10-1 inh: 40*; tim10-1 confirm: 39*

What do the screens show for `COc1ccc(CN(C)S(=O)(=O)c2ccc3c(c2)OCCO3)cc1`?
PfHsp90 set2: 11; NALP3 yeast inh: 33; SKKanGAS inh: 51*; TIM10 inh: 17; tim23-1 inh: 36; tim10-1 inh: 47*; tim10-1 confirm: 20

What do the screens show for `CCc1ccc(NC(=O)CC2C(=O)N(c3ccc(C)cc3)C(=O)N2C2CC2)cc1` (configuration not stated)?
PfHsp90 set2: 22; NALP3 yeast inh: 2; SKKanGAS inh: -1; TIM10 inh: 7; tim23-1 inh: 24; tim10-1 inh: 7
